Reference: PubChem BioAssay AID602281 (The Scripps Research Institute Molecular Screening Center, 2012)
The whole screen tested about 360,000 compounds, of which about 2,900 (0.81%) were called active. What follows is part of a selection rich in actives, with near analogues and random picks from the rest. Values without a mark were called inactive.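 Rule for the calls: active = inhibition above the mean inhibition across every tested compound plus 3 SD (cut at about 22% in these data); inactive = the rest.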

What follows are compounds tested against Perilipin-5 (Homo sapiens) + 1-acylglycerol-3-phosphate O-acyltransferase ABHD5 (Homo sapiens) (UniProt Q00G26+Q8WTS1) (assay: blockers of ABHD5 binding to perilipin-5 – cell lysate, split luciferase complementation, luminescence, primary screen (AID 602281;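 note: 0% = DMSO only wells and the 100% control is not disclosed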)). Conditions: Split G. princeps luciferase complementation, 4 h, at 4 µM, active compounds read high.
Sequence of Perilipin-5 (Homo sapiens) + 1-acylglycerol-3-phosphate O-acyltransferase ABHD5 (Homo sapiens) (Q00G26 whole entry, looked up): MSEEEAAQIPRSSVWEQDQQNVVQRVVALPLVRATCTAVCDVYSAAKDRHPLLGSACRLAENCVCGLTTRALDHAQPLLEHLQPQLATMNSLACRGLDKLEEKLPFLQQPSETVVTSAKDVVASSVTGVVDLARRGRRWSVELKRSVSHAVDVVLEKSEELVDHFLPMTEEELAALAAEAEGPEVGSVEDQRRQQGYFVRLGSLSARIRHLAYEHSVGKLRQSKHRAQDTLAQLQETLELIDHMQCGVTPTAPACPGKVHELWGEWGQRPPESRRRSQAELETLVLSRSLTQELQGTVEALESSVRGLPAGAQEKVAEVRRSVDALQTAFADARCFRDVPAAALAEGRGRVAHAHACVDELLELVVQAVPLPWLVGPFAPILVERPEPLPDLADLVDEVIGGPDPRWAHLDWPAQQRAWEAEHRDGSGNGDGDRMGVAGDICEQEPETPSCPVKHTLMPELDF
Sequence of Perilipin-5 (Homo sapiens) + 1-acylglycerol-3-phosphate O-acyltransferase ABHD5 (Homo sapiens) (Q8WTS1 whole entry, looked up): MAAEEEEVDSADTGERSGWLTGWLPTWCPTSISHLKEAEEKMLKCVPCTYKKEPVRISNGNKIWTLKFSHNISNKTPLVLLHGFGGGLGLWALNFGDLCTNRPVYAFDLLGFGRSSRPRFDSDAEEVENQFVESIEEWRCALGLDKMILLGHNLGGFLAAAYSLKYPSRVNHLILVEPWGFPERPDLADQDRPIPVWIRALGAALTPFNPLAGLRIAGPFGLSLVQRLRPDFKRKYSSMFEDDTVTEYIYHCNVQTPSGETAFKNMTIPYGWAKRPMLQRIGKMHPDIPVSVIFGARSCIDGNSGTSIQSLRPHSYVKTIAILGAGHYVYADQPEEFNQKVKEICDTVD

| Compound | inhibition |
| --- | --- |
| Cc1cccc(-c2ncc(CN3CCC(CO)(CCCc4ccccc4)CC3)cn2)c1 | 12.2% |
| Cc1cc(C)c(C#N)c(SCS(=O)c2ccc(C(C)(C)C)cc2)n1 (configuration not stated) | 5.68% |
| Cc1ccc(-n2c(SCC(=O)Nc3ncc(Cl)cc3Cl)nc3ccccc32)cc1 | -7.45% |
| CCOc1ccc(CCN2C(=O)C(=O)N([C@@H](Cc3ccc(O)cc3)CN3CCC[C@H]3CN3C(=O)C(=O)NC[C@@H]3CC(C)C)C[C@@H]2Cc2ccccc2)cc1 | 3.51% |
| O=C(c1cc(C2CCCCN2S(=O)(=O)c2ccccc2)on1)N1CCOCC1 (configuration not stated) | 3.58% |
| CN1CCC(=O)N([C@H](CO)Cc2ccccc2)CC1 | -5.42% |
| COc1ccc(S(=O)(=O)N2CCN(C(=O)NC3CCCCC3)CC2)cc1 | -2.23% |
| O=C(Nc1ccccc1Cl)NC1(C(=O)N2CCOCC2)CCCCC1 | -0.52% |
| CCCCN1C(N)=NC[C@@H]1Cc1ccccc1 | 4.61% |
| CCCN1CCn2c3c(c4cc(Br)ccc42)CCCC31 (configuration not stated) | -7.51% |
| COCCNc1nnc(SCC(=O)NNC(=O)c2ccco2)s1 | 0.13% |
| CCOC(=O)N1CCN(S(=O)(=O)c2ccc3c(c2)C(C)C(=O)N3)CC1 (configuration not stated) | 2.99% |
| COc1ccc(NC(=O)C2=C(C)NC(=O)NC2c2ccccc2[N+](=O)[O-])cc1 (configuration not stated) | -1.09% |
| CC1=NN(C(C)C)C(=O)C1 | -11.8% |
| COC(=O)c1nc(NC(=O)c2ccc(C(C)(C)C)cc2)n[nH]1 | 81.5% (active) |
| CC(=O)c1ccc(N2CCN(S(=O)(=O)c3c(C)[nH]c(=O)[nH]c3=O)CC2)cc1 | 1.36% |
| Oc1c(CN2CCOCC2)ccc(CN2CCOCC2)c1O | -0.13% |
| CC(C=Cc1ccccc1)=NNS(=O)(=O)c1ccc([N+](=O)[O-])cc1 | 1.47% |
| Cc1cccc(NS(=O)(=O)c2ccc(C)c(C(=O)NCc3cccnc3)c2)c1 | 3.74% |
| CC(C)OCCCNC(=O)CNC(=O)c1cccs1 | 3.5% |
| NC[C@H](Cc1ccccc1)NCCc1cc(C(F)(F)F)cc(C(F)(F)F)c1 | 5.8% |
| COc1ccc(C(=O)COC(=O)CN2C(=O)C3CC=CCC3C2=O)c(OC)c1 (configuration not stated) | -4.32% |
| COCCN1Cc2cccc(C(=O)Nc3ccccc3OC)c2C1=O | 2.14% |
| CC(C)CNC(=S)NNC(=O)c1nn(C)cc1Cl | -4.74% |

| Compound | inhibition |
| --- | --- |
| CC1CCC(NS(=O)(=O)c2ccc3c(c2)CC(=O)N3)CC1 (configuration not stated) | 2.49% |
| CC(C)Cc1nn2c(=O)cc(O)nc2s1 | 4.21% |
| COc1ccc(CCNC(=O)Nc2ccc3c(c2)c(=O)n(C)n3C)cc1OC | 3.03% |
| O=C(Nc1ccccc1Cl)/C(Cl)=C(\Cl)S(=O)c1ccccc1 (configuration not stated) | 81.7% (active) |
| CN(CC(=O)Nc1cccc2c1CCCC2)S(=O)(=O)c1ccc(Cl)cc1 | 4.76% |
| O=C(Cn1nnc(N2CCCCC2)n1)c1ccc(Cl)c(Cl)c1 | -2.6% |
| O=C(/C=C(O)/C=C/c1ccc(O)cc1)/C=C/c1ccc(O)cc1 | 35.1% (active) |
| COc1ccc(/C=C/C(=O)c2cc(Br)ccc(=O)c2O)cc1 | 22.1% (active) |
| Cc1cccc(NC(=O)c2ccc3nsnc3c2)c1C | 122% (active) |
| CCCCn1c(N)c(N(CCOC)C(=O)c2cccc(S(=O)(=O)N(C)c3ccccc3)c2)c(=O)[nH]c1=O | -4.97% |
| COc1cc(/C=C/CO)cc(OC)c1O[C@@H]1O[C@H](CO)[C@@H](O)[C@H](O)[C@H]1O | -1.15% |
| Cc1cc2nc(-c3ccc(Cl)cc3)c(Cc3cccc(F)c3)n2c(C)c1Br | -5.68% |
| COc1cccc2sc(N(CCCN(C)C)C(=O)C(c3ccccc3)c3ccccc3)nc12 | 43.5% (active) |
| CCOC(=O)c1sc(N)c(C#N)c1COC(=O)C1=COCCO1 | -2.21% |
| CSc1nc(N(C)NC(=O)c2cccc(C)c2)c2ccccc2n1 | -6.13% |
| CCc1ccc(-c2cc(C)no2)cc1S(=O)(=O)NCCc1ccc(S(N)(=O)=O)cc1 | -2.59% |
| COc1ccc(C(=O)CCC(=O)Nc2cccnc2)c(OC)c1 | -5.28% |
| O=c1[nH]c(/C=C\c2cccc(C(F)(F)F)c2)nc(O)c1[N+](=O)[O-] | 42.7% (active) |
| Cc1ccccc1CN1C[C@@H]2C[C@@H](c3ccc4nsnc4c3)N3CCC[C@@]23C1=O | 0.89% |
| N#Cc1ccc(C(C(=O)NCc2ccccc2)n2c(=O)c(-c3ccco3)nc3ccccc32)cc1 (configuration not stated) | 76.5% (active) |
| COc1ccc(C(=O)C2CCCN(C(=O)c3cc4nc(C)cc(C)n4n3)C2)cc1F (configuration not stated) | 0.49% |
| O=C(c1cc2sccc2n1Cc1ccc(F)cc1)N1CCc2ccccc21 | -4.45% |
| Cc1cc(C)c(C)c(S(=O)(=O)Nc2ccc(O)cc2)c1C | 4.3% |
